About 27,000 (9.3%) of roughly 290,000 compounds were called active. For the sample, actives were picked, then their nearest neighbours and some compounds at random. A number with no mark means an inactive call. Rule as the data show it: active = inhibition mostly above about 28% (no sharp cut-off); inactive = mostly below about 43%.

The nature of this assay: A qHTS for Small Molecule Inhibitors of Shiga Toxin. Also: 0% is about no effect. The conditions noted are these: Vero cells, Shiga toxin protein synthesis inhibition reporter; at 38.7 µM, active compounds read high. Background: qHTS replaces the single test concentration by a dilution series.
By inhibition is commonly meant the relative decrease from the control value, in per cent. In the case of `CCc1ccc(OCC(=O)N(Cc2ccccc2)C2CCS(=O)(=O)C2)cc1` (stereo not given), the inhibition is -3.9%. Turning to `CNC(=O)C(=O)N/N=C/c1ccccn1`, the inhibition was 35.4%.

`Cn1cccc1C(=O)N1CCc2ccccc2C1`: the inhibition was 36.9%. `CCOC(=O)c1cn(CC(=O)Nc2ccc(C(C)C)cc2)nn1`: the inhibition was -16.4%. With `COc1ccccc1CCNS(=O)(=O)c1cn(C)nc1C` the figure was -8.83%; with `Cc1cccc(NC(=O)c2ccc(OCC(=O)NCc3ccccc3)cc2)c1C`, -9.42%. The value for `CCCc1cc(C(=O)N2CCCC(CO)(CCCc3ccccc3)C2)n(C)n1` (stereo not given) was -8.83%. The value for `O=C(COc1ccccc1Cl)N1CCCCCCC1` was 36.9%; that for `Cc1ccc(Nc2ncnc3c2cnn3C)c(C)c1` was 2.4%; that for `COc1ccc(NC(=O)c2ccc(C#CC(C)(C)O)cc2)cc1` was 28%. On to `COc1cc(C(C(=O)NC2CCCC2)N(C(=O)c2ccco2)c2ccccc2C(C)=O)cc(OC)c1OC` (stereo not given), for which the inhibition is -3.47%.

Turning to `CCc1ccc(NC(=O)C(C)OC(=O)/C=C/c2cccc([N+](=O)[O-])c2)cc1` (stereo not given), the inhibition was 15.5%. As to `O=C(CNC(=O)c1cccs1)N/N=C/c1cccc(Br)c1`, the inhibition is -5.46%.

As for `Nc1nonc1-c1noc(-c2ccc(Br)o2)n1`, the inhibition was 24.2%.

As for `Oc1c(Br)cccc1/C=N/Nc1c(F)c(F)c(F)c(F)c1F`, the inhibition is 16%. With `CN1CCN(C(=O)/C(=C\c2ccc3c(c2)OCO3)NC(=O)c2cccs2)CC1`, the inhibition is -3.92%. With `Cc1ccc(S(=O)(=O)N(Cc2ccccc2)c2ccccn2)cc1[N+](=O)[O-]` the figure was 5.85%; with `O=[N+]([O-])c1ccc2oc(-c3cccc(O)c3)nc2c1`, 47.7% (active). The value for `O=C(c1cccc(-n2cccc2)c1)N1CCN(S(=O)(=O)c2ccc(F)cc2)CC1` was -1.04%.

As to `O=C(Nc1ccc(Oc2ccccc2)cc1)c1ccco1`, the inhibition was 169% (active). The value for `Cc1ccsc1/C=C1\SC(N2CCOCC2)=NC1=O` was 111% (active); that for `Cc1nc(Nc2ccccc2F)c2nnn(Cc3ccccc3Cl)c2n1` was -8.68%. `COc1ccc(C(C)NC(=S)NC2CCCCC2)cc1OC` (stereo not given): the inhibition is -35.1%. The value for `CCC1CCCCN1C(=O)CSc1nc2c(c(=O)n1C)SC(C)C2` (stereo not given) was -5.97%. For `CCN(CC)CCN1C(=O)C(=O)/C(=C(/O)c2ccc(OC)c(OC)c2)C1c1ccccn1` (stereo not given), the inhibition was 59.8%.

Take `O=C(CN1C(=O)NC2(CCCCC2)C1=O)NCCc1c[nH]c2ccccc12`: the inhibition is -14%. With `Cc1c(CNCCc2ccccc2)c(C(=O)O)c(C)n1-c1ccccc1` the figure was -0.721%; with `O=C(N/N=C/c1ccccn1)C12CC3CC(CC(C3)C1)C2`, 0% (active). In the case of `CCn1c(SCC(=O)Nc2ccc3c(c2)OCCO3)nnc1C(C)C`, the inhibition is 23.4%. With `N=c1oc2ccccc2cc1C(=O)N/N=C/c1ccccc1` the figure was 76.3% (active); with `COc1ccc(CNS(=O)(=O)c2cc(-c3cc(C)no3)ccc2C(C)C)cc1`, -15.5%; with `Cc1cccc2sc(N(CCCN(C)C)C(=O)CCS(=O)(=O)c3ccccc3)nc12`, 6.64%. The value for `O=C(Nc1cccc(F)c1)NC1CCCc2ccccc21` (stereo not given) was -2.03%; that for `COc1ccccc1N1CCN(C(=O)c2cc(=O)c3cc(C)ccc3o2)CC1` was 19.1%; that for `O=C(CSc1nnnn1-c1ccc2c(c1)CCC2)Nc1ccc2c(c1)OCCO2` was 33.4%. Regarding `Cc1nc2ccccc2cc1OCc1ccc(F)cc1`, the inhibition is 29.8% (active). The value for `COc1ccc(CCNC(=O)CCNS(=O)(=O)c2cc(Br)cnc2N)cc1OC` was -6.21%. Take `Oc1ccc(N=Nc2nccs2)c(O)c1`: the inhibition is 58.3% (active).

With `COc1ccc(OCc2cc(C(=O)N3CCCC3)no2)c2ccccc12`, the inhibition is 147% (active). With `Cc1ccc(S(=O)(=O)c2c[nH]c3ccc(C)cc3c2=O)cc1` the figure was -5.73%. The value for `CN1CCN(C(=O)c2cnn(-c3ccccc3)c2NC(=O)c2ccc([N+](=O)[O-])cc2)CC1` was -12.4%; that for `COc1ccc(C(=O)Nc2ccccc2C(=O)N/N=C/c2ccccc2OC)cc1` was 89.2% (active). As for `COc1ccc(CCNC(=O)NS(=O)(=O)c2ccc(C)cc2)cc1OC`, the inhibition is 4.27%. As to `CC(C)(C)c1csc(NC2=NS(=O)(=O)c3ccccc32)n1`, the inhibition is 97.3% (active). With `Nc1ncc(-c2cc3ccccc3oc2=O)s1` the figure was 85% (active).

On to `O=C(NNc1ncnc2c1cnn2-c1ccccc1)c1ccco1`, for which the inhibition was 35.5%.

On to `CCc1nn(CCCC(=O)Nc2ccc(C)cc2C)c(=O)c2cc3occc3n12`, for which the inhibition was -5.79%. Consider `COc1ccc(OCc2nnc3n2N=C(c2ccccc2)C(CC(=O)O)S3)cc1` (stereo not given), for which the inhibition was -9.4%. The value for `NC(=O)CN1CCCC1c1ccc2c(c1)OCCO2` (stereo not given) was -2.56%; that for `Cc1cc(Cl)ccc1OCc1nc(-c2ccncc2)no1` was 129% (active). The value for `COc1ccc(S(=O)(=O)NCCCCOc2ccc(Cl)cc2)cc1` was -5.02%; that for `O=C(CSc1nc2ccccc2[nH]1)Nc1nc(-c2ccccc2)c(-c2ccccc2)o1` was -6.45%; that for `COc1cccc(S(=O)(=O)NCc2ccc(C(=O)NCc3ccccn3)cc2)c1` was -7.83%.

Take `CC(C)Oc1ccc(Oc2ccc(C(F)(F)F)cn2)cc1`: the inhibition was 1.31%. The value for `CCc1ccc(NC(=O)CN2CCC(C(=O)c3ccc(OC)cc3)CC2)cc1` was -10.2%; that for `O=C(Nc1ccccc1C(=O)NCC1CCCO1)c1ccccc1F` (stereo not given) was 17.2%; that for `COc1ccc(Cc2nc3ccc(C(=O)NCC4CCOCC4)cc3o2)cc1OC` was 37.2%. Consider `Cc1ccc(NS(=O)(=O)c2ccc3c(c2)oc(=O)n3C)c(C)c1`, for which the inhibition is 0.571%. Turning to `Cc1nc(Nc2ccc3c(c2)OCCO3)c2nnn(Cc3ccccc3Cl)c2n1`, the inhibition is 153% (active).

For the compound `Cc1ccccc1CN(c1ccc(C(=O)NCC2CCCO2)cc1)S(C)(=O)=O` (stereo not given), the inhibition was -12.3%. As for `COC(=O)N/N=C/c1cn(CCCOc2ccc(C)cc2)c2ccccc12`, the inhibition was 37.2% (active). The value for `COc1ccccc1CNC(=O)C1CCN(C(=O)[C@@H]2Cc3ccccc3CN2)CC1` was 13.3%; that for `O=C(CCN1CCCO1)N1CCCC(N2CCN(c3cccc(C(F)(F)F)c3)CC2)C1` (stereo not given) was 3.43%; that for `CN(CCOc1ccccc1)C(=O)c1cc(COc2c(F)cccc2F)on1` was 28.4%.

With `COC(=O)c1ccc(Sc2ccc(F)cc2)c(N)c1`, the inhibition is 64.7% (active). The value for `COc1ccc(C2=NOC3(CC(=O)N(c4ccc(C)cc4)C3=O)C2)cc1` (stereo not given) was 36.5%; that for `Cc1ccnc(NS(=O)(=O)c2ccc(NC(=O)c3oc4ccccc4c3C)cc2)n1` was -19.8%; that for `Brc1ccc2nc(N3CCCC3)sc2c1` was 133% (active). In the case of `CC1CCN(C(=O)Cn2cc(C(=O)c3ccco3)c3ccccc32)CC1`, the inhibition was 21.4%.

Take `CC(C)c1cc(C(=O)O)n[nH]1`: the inhibition is 15.7%. The value for `COCC(=O)Nc1c(C(=O)N2CCCC2)oc2ccccc12` was 3.56%. The value for `COc1ccc(N2CCN(C(=O)CSc3nc4cc(OC)c(OC)cc4cc3C#N)CC2)cc1` was 18.6%; that for `Cc1nc(NC(=O)C23CCC(C)(C(=O)O2)C3(C)C)sc1C` (stereo not given) was -12.8%. With `O=C(NC1CCN(S(=O)(=O)c2ccc(F)cc2)CC1)c1ccccc1` the figure was -7.58%. Regarding `CCOc1ccc(N(C)Cc2cc(=O)oc3ccc(OC)cc23)cc1`, the inhibition was -26.5%. The value for `CN=C1C=C/C(=N/N=c2\ccn(O)cc2C)C=C1C` was 20.1% (active). The value for `O=C(Cn1nnc(-c2ccccc2)n1)NCc1ccccc1` was -10.9%; that for `CC1CC(C)CN(S(=O)(=O)c2cccc3nonc23)C1` (stereo not given) was -8.46%; that for `CCN(c1cccc(C)c1)S(=O)(=O)c1ccc(-c2coc(C)n2)cc1` was -6.9%. The value for `CCCc1c(C(=O)Nc2ccc(F)cc2)cnn1-c1ccccc1` was 58.3% (active); that for `CCCC(=O)N1c2ccc(-c3csc(N)n3)cc2CC1C` (stereo not given) was 71.3% (active). `CC(Sc1nnnn1C1CCCCC1)C(=O)O` (stereo not given): the inhibition was 3.3%. In the case of `Cc1ccc(SC(=O)COc2ccc(C)c(C)c2)cc1`, the inhibition is -26.3%.

With `CC(NC(=O)C(=O)Nc1nccs1)c1ccccc1` (stereo not given), the inhibition was -4.59%. With `CCCCC(=O)Nc1c2c(nn1-c1ccc([N+](=O)[O-])cc1)CS(=O)(=O)C2`, the inhibition was 19.5%. Take `CCc1ccccc1NC(=O)CCOc1ccccc1`: the inhibition is -7.03%. The value for `Cc1c(C)c(C)c(S(=O)(=O)NCCc2ccccn2)c(C)c1C` was -12.6%; that for `COc1cc(OC)c(NC(=O)C2CCCN2C(=O)OCc2ccccc2)cc1Cl` (stereo not given) was -6.5%.

`Cc1cnc(C(=O)OCc2c(C)cc(C(C)(C)C)cc2C)cn1`: the inhibition is -2.67%. As to `O=C(CN1C(=O)COc2ccc(Cl)cc21)N1CCOCC1`, the inhibition is -1.98%. For the compound `COc1ccc(Nc2oc(-c3ccccc3Cl)nc2C#N)cc1`, the inhibition was 20.6%. The value for `CN(CC(=O)O)S(=O)(=O)c1ccc2oc3ccccc3c2c1` was -10.6%.

As to `COc1ccc(CCN2CC(C(=O)NCCN3CCNC3=O)CCC2=O)cc1` (stereo not given), the inhibition was 1.29%. With `COc1cc2c(cc1OC)C(C)N(S(=O)(=O)c1cnc(Cl)c(Cl)c1)CC2` (stereo not given) the figure was -3.13%; with `COc1cc(OC)c(OC)cc1CN1CCN(C(=O)c2cccc3ccccc23)CC1`, -8.18%; with `N#Cc1ccc(-c2nc3cc(C#N)c(C#N)cc3nc2-c2ccccc2)cc1C#N`, 56.6% (active). The value for `O=C(CSC(=S)N1CCCCC1)c1c(F)cccc1F` was 61.7% (active); that for `O=C(NC1CCCCC1)C1CCC(CNS(=O)(=O)c2ccccc2)CC1` (stereo not given) was 2.14%. The value for `O=S(=O)(c1ccc(Br)cc1)N1CCC(c2nc3ccccc3[nH]2)CC1` was 20.1%; that for `Cc1ccc(-n2ncc3c2CCCC3NC(=O)c2cnccn2)cc1C` (stereo not given) was 5.12%.
